Test results: the supplement of paper PMC6897291
Counter-ions that a name gives are not always drawn.

Experiments:
U-2932 [1] = experiment: growth inhibition by drug alone (1 - RLU/untreated control) (fraction); higher = stronger inhibition; conditions: 177Lu-lilotomab satetraxetan 0 ug/ml
Summary of the method: (§1)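 Growth inhibition was calculated from RealTime-Glo RLU against untreated no-drug wells. Values equal 1 − RLU/mean of 48 untreated no-drug wells per plate, read daily from day 3 after 1 h at 37°C. RIVA and U-2932 cells, with or without 18 h pretreatment by a radiolabelled anti-CD37 antibody conjugate (~600 MBq/mg; 0.5 µg/ml RIVA, 1 µg/ml U-2932), were washed and plated at 3,000 cells/well on compound-printed plates at 10/100 nM (RIVA) or 10/1,000 nM (U-2932).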

RIVA [2] = experiment: as above; conditions: 177Lu-lilotomab satetraxetan 0 ug/ml
Summary of the method: as §1

U-2932 [3] = experiment: growth inhibition by drug plus 177Lu-lilotomab satetraxetan (1 - RLU/untreated control) (fraction); higher = stronger inhibition; conditions: 177Lu-lilotomab satetraxetan 1 ug/ml
Summary of the method: as §1

RIVA [4] = experiment: as above; conditions: 177Lu-lilotomab satetraxetan 0.5 ug/ml
Summary of the method: as §1

| SMILES | growth inhibition by drug alone (U-2932 [1]; 10 nM, time (day): 3) | growth inhibition by drug alone (U-2932 [1]; 10 nM, time (day): 4) | growth inhibition by drug alone (U-2932 [1]; 10 nM, time (day): 5) | growth inhibition by drug alone (U-2932 [1]; 10 nM, time (day): 6) | growth inhibition by drug alone (U-2932 [1]; 1000 nM, time (day): 3) | growth inhibition by drug alone (U-2932 [1]; 1000 nM, time (day): 4) | growth inhibition by drug alone (U-2932 [1]; 1000 nM, time (day): 5) | growth inhibition by drug alone (U-2932 [1]; 1000 nM, time (day): 6) | growth inhibition by drug alone (RIVA [2]; 10 nM, time (day): 3) | growth inhibition by drug alone (RIVA [2]; 10 nM, time (day): 4) | growth inhibition by drug alone (RIVA [2]; 10 nM, time (day): 5) | growth inhibition by drug alone (RIVA [2]; 10 nM, time (day): 6) | growth inhibition by drug alone (RIVA [2]; 100 nM, time (day): 3) | growth inhibition by drug alone (RIVA [2]; 100 nM, time (day): 4) | growth inhibition by drug alone (RIVA [2]; 100 nM, time (day): 5) | growth inhibition by drug alone (RIVA [2]; 100 nM, time (day): 6) | growth inhibition by drug plus 177Lu-lilotomab satetraxetan (U-2932 [3]; 10 nM, time (day): 3) | growth inhibition by drug plus 177Lu-lilotomab satetraxetan (U-2932 [3]; 10 nM, time (day): 4) | growth inhibition by drug plus 177Lu-lilotomab satetraxetan (U-2932 [3]; 10 nM, time (day): 5) | growth inhibition by drug plus 177Lu-lilotomab satetraxetan (U-2932 [3]; 10 nM, time (day): 6) | growth inhibition by drug plus 177Lu-lilotomab satetraxetan (U-2932 [3]; 1000 nM, time (day): 3) | growth inhibition by drug plus 177Lu-lilotomab satetraxetan (U-2932 [3]; 1000 nM, time (day): 4) | growth inhibition by drug plus 177Lu-lilotomab satetraxetan (U-2932 [3]; 1000 nM, time (day): 5) | growth inhibition by drug plus 177Lu-lilotomab satetraxetan (U-2932 [3]; 1000 nM, time (day): 6) | growth inhibition by drug plus 177Lu-lilotomab satetraxetan (RIVA [4]; 10 nM, time (day): 3) | growth inhibition by drug plus 177Lu-lilotomab satetraxetan (RIVA [4]; 10 nM, time (day): 4) | growth inhibition by drug plus 177Lu-lilotomab satetraxetan (RIVA [4]; 10 nM, time (day): 5) | growth inhibition by drug plus 177Lu-lilotomab satetraxetan (RIVA [4]; 10 nM, time (day): 6) | growth inhibition by drug plus 177Lu-lilotomab satetraxetan (RIVA [4]; 100 nM, time (day): 3) | growth inhibition by drug plus 177Lu-lilotomab satetraxetan (RIVA [4]; 100 nM, time (day): 4) | growth inhibition by drug plus 177Lu-lilotomab satetraxetan (RIVA [4]; 100 nM, time (day): 5) | growth inhibition by drug plus 177Lu-lilotomab satetraxetan (RIVA [4]; 100 nM, time (day): 6) |
| --- | --- | --- | --- | --- | --- | --- | --- | --- | --- | --- | --- | --- | --- | --- | --- | --- | --- | --- | --- | --- | --- | --- | --- | --- | --- | --- | --- | --- | --- | --- | --- | --- |
| CC(C)C(=O)Nc1ccc([N+](=O)[O-])c(C(F)(F)F)c1 [Flutamide (Eulexin)] | 0.147 | 0.0928 | 0.0103 | -0.0414 | 0.15 | 0.123 | 0.105 | 0.0519 | 0.122 | 0.106 | 0.0768 | -0.0242 | -0.044 | 0.0232 | 0.0258 | -0.0163 | 0.105 | 0.202 | 0.26 | 0.327 | 0.175 | 0.211 | 0.291 | 0.385 | 0.611 | 0.616 | 0.649 | 0.663 | 0.534 | 0.562 | 0.599 | 0.626 |
| CO[C@H]1/C=C\C=C(/C)C(=O)NC2=CC(=O)C(NCCN(C)C)=C(C[C@@H](C)C[C@H](OC)[C@H](O)[C@@H](C)/C=C(\C)[C@@H]1OC(N)=O)C2=O [17-DMAG HCl (Alvespimycin)] | 0.163 | 0.099 | -0.033 | -0.0727 | 0.944 | 0.979 | 0.985 | 0.986 | 0.132 | 0.103 | 0.0633 | -0.0974 | 0.922 | 0.953 | 0.961 | 0.96 | 0.0703 | 0.119 | 0.177 | 0.21 | 0.956 | 0.982 | 0.988 | 0.99 | 0.602 | 0.624 | 0.637 | 0.653 | 0.96 | 0.98 | 0.982 | 0.987 |
| O=c1c(O)c(-c2ccc(O)c(O)c2)oc2cc(O)cc(O)c12 [Quercetin (Sophoretin)] | 0.129 | 0.074 | -0.0824 | -0.0972 | 0.0543 | 0.0523 | 0.0143 | -0.101 | -0.0527 | -0.036 | -0.117 | -0.426 | -0.494 | -0.296 | -0.357 | -0.683 | 0.0451 | 0.0897 | 0.166 | 0.21 | 0.0503 | 0.0821 | 0.135 | 0.211 | 0.546 | 0.61 | 0.613 | 0.619 | 0.346 | 0.469 | 0.48 | 0.508 |
| CC[C@H](Nc1ncnc2[nH]cnc12)c1nc2cccc(F)c2c(=O)n1-c1ccccc1 | -0.00827 | -0.000402 | -0.0211 | 0.0544 | 0.567 | 0.374 | 0.289 | 0.263 | -0.102 | -0.203 | -0.182 | -0.255 | 0.424 | 0.204 | 0.175 | 0.0639 | -0.0906 | -0.0707 | -0.0592 | 0.0112 | 0.507 | 0.287 | 0.217 | 0.234 | 0.367 | 0.448 | 0.484 | 0.5 | 0.575 | 0.541 | 0.554 | 0.546 |
